Assay results published in the supplement of paper PMC10849652.
About 7,900 targets were measured; listed, in parts, are those with a hit and a random draw of the rest. About 0.6% of all pairs of compound and target were hits.

Assays:
Assay in all cases: log2 fold change, soluble protein after heating vs DMSO (PISA); higher = thermal stabilisation; K562 cells, 10 uM, 30 min; active = over 0.2 and 3.5 SD of the protein, either way, in both replicates (recomputed)
[1] = compound: CC1=C(C=C(C=C1)NC(=O)C2=CC(=CC=C2)C(C)(C)C#N)NC3=CC4=C(C=C3)N=CN(C4=O)C
Procedure, shortened: (§1)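 Values are thermal stability changes relative to control samples and are taken from duplicates. They are stated as log2 fold changes. Before quantification by TMTpro 16plex LC-MS/MS with equalised channel sums, K562 cells at 2×10^6 cells/mL were treated with 10 μM compound for 30 min, heated in aliquots for 3 min across 48°C-58°C, pooled, extracted in PBS with 0.5% NP-40 at 4°C, and centrifuged at 21,000xg for 90 min to give the soluble supernatant.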

[2] = compound: CC1=C(C=C(C=C1)NC(=O)C2=CC(=CC=C2)N(C)C)NC(=O)C3=CC=C(C=C3)O
Procedure, shortened: as §1

[3] = compound: CC1=CC=C(C=C1)SC2=C3C=C(SC3=CN=C2)C(=O)N
Procedure, shortened: as §1

[4] = compound: CC1=NC(=CC=C1)C2=C(N=C(N2)C(C)(C)C)C3=CC4=NC=CN=C4C=C3
Procedure, shortened: as §1

Nexturastat A = compound: CCCCN(Cc1ccc(C(=O)NO)cc1)C(=O)Nc1ccccc1 [Nexturastat A]
Procedure, shortened: as §1

vemurafenib = compound: CCCS(=O)(=O)Nc1ccc(F)c(C(=O)c2c[nH]c3ncc(-c4ccc(Cl)cc4)cc23)c1F [vemurafenib]
Procedure, shortened: as §1

[5] = compound: CCCS(=O)(=O)Nc1ccc(F)c(C(=O)c2c[nH]c3ncc(Cl)cc23)c1F
Procedure, shortened: as §1

[6] = compound: CCCc1cc(C)[nH]c(=O)c1CNC(=O)c1cc(-c2ccnc(N3CCN(C)CC3)c2)cc2c1cnn2C(C)C
Procedure, shortened: as §1

givinostat = compound: CCN(CC)Cc1ccc2cc(COC(=O)Nc3ccc(C(=O)NO)cc3)ccc2c1 [givinostat]
Procedure, shortened: as §1

barasertib = compound: CCN(CCCOc1ccc2c(Nc3cc(CC(=O)Nc4cccc(F)c4)[nH]n3)ncnc2c1)CCOP(=O)(O)O [barasertib]
Procedure, shortened: as §1

Measured: log2 fold change

PLSCR1 (UniProt O15162)
Chain of UniProt O15162 (O15162 whole entry, looked up): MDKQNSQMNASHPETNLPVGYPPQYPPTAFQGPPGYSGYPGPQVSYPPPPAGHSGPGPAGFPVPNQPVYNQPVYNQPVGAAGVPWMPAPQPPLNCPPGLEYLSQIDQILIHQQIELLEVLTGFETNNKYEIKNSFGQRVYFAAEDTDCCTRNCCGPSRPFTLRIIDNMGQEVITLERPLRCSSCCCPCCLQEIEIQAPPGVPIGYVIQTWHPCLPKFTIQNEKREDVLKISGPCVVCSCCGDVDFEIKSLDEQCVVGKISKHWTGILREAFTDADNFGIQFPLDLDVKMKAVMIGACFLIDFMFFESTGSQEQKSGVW
inactive: [1] 0.13 | [2] 0.06 | [3] 0.025 | [4] -0.002 | Nexturastat A 0.008 | vemurafenib -0.05 | [5] 0.088 | [6] -0.101 | givinostat -0.033 | barasertib -0.104

PISD (UniProt Q9UG56)
inactive: [1] -0.015 | [2] 0.002 | [3] 0.013 | [4] 0.085 | Nexturastat A 0.022 | vemurafenib -0.068 | [5] 0.049 | [6] 0.009 | givinostat 0.024 | barasertib 0.026

POLD3 (UniProt Q15054)
Chain of UniProt Q15054 (Q15054 whole entry, looked up): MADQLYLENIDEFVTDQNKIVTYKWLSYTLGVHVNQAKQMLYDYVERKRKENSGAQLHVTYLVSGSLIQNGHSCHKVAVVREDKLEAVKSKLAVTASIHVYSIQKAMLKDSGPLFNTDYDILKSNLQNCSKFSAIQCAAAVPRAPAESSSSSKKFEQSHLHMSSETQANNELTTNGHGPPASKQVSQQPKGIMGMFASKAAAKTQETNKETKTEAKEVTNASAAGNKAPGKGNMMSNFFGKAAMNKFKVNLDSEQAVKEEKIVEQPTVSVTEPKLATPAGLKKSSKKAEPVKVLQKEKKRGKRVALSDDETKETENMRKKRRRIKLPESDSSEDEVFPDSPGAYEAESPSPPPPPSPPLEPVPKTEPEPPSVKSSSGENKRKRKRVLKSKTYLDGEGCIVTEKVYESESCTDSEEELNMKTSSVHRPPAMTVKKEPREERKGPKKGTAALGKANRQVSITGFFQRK
inactive: [1] -0.131 | [2] -0.055 | [3] 0.03 | [4] 0.007 | Nexturastat A -0.115 | vemurafenib 0.082 | [5] 0.049 | [6] 0.065 | givinostat 0.018 | barasertib 0.006

PEX7 (UniProt O00628)
Chain of UniProt O00628 (O00628 whole entry, looked up): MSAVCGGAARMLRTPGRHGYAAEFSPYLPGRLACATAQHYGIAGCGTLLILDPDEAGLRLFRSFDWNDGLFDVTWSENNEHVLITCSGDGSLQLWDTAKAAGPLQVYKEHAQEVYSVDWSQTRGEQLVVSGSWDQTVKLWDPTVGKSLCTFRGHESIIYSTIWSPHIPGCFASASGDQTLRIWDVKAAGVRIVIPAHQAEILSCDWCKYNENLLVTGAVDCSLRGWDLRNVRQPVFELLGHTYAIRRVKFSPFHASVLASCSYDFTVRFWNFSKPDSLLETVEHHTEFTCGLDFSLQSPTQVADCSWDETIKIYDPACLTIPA
inactive: [1] 0.061 | [2] -0.011 | [3] 0.025 | [4] -0.066 | Nexturastat A -0.041 | vemurafenib -0.049 | [5] 0.007 | [6] -0.035 | givinostat -0.107 | barasertib -0.089

PNPLA2 (UniProt Q96AD5)
inactive: [1] 0.009 | [2] -0.017 | [3] -0.003 | [4] 0.008 | Nexturastat A -0.021 | vemurafenib -0.017 | [5] 0.053 | [6] 0.026 | givinostat 0.036 | barasertib -0.092

PIP4K2A (UniProt P48426)
inactive: [1] -0.027 | [2] -0.061 | [3] 0.017 | [4] -0.005 | Nexturastat A -0.051 | vemurafenib -0.044 | [5] 0.004 | [6] -0.01 | givinostat -0.052 | barasertib 0.022

PRKCA (UniProt P17252)
inactive: [1] -0.014 | [2] -0.068 | [3] -0.016 | [4] 0.007 | Nexturastat A 0.023 | vemurafenib -0.015 | [5] 0.012 | [6] -0.021 | givinostat -0.02 | barasertib 0.025

PTPN12 (UniProt Q05209)
inactive: [1] -0.026 | [2] -0.071 | [3] -0.037 | [4] -0.034 | Nexturastat A 0.162 | vemurafenib -0.002 | [5] 0.04 | [6] 0.07 | givinostat 0.072 | barasertib 0.127

PLCB3 (UniProt Q01970)
inactive: [1] 0.033 | [2] -0.04 | [3] 0.021 | [4] 0.033 | Nexturastat A -0.019 | vemurafenib 0.024 | [5] 0.045 | [6] -0.032 | givinostat -0.014 | barasertib 0.018

QRICH1 (UniProt Q2TAL8)
inactive: [1] 0.064 | [2] -0.021 | [3] 0.06 | [4] 0.192 | Nexturastat A 0.158 | vemurafenib 0.173 | [5] 0.122 | [6] -0.215 | givinostat 0.07 | barasertib 0.214

PSMC6 (UniProt P62333)
Chain of UniProt P62333 (P62333 whole entry, looked up): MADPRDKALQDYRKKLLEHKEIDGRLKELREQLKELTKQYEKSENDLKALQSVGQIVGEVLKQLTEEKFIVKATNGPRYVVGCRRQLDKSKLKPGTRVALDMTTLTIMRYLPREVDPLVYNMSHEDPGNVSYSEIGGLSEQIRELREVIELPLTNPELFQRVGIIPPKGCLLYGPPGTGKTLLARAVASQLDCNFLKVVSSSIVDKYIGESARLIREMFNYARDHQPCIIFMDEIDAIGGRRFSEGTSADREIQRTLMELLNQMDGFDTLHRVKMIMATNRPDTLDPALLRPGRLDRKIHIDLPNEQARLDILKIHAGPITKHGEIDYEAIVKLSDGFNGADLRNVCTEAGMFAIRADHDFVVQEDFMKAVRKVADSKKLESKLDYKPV
inactive: [1] 0 | [2] 0.022 | [3] -0.034 | [4] -0.043 | Nexturastat A 0.034 | vemurafenib -0.067 | [5] -0.069 | [6] 0.01 | givinostat -0.081 | barasertib -0.055

PCYT1A (UniProt P49585)
Chain of UniProt P49585 (P49585 whole entry, looked up): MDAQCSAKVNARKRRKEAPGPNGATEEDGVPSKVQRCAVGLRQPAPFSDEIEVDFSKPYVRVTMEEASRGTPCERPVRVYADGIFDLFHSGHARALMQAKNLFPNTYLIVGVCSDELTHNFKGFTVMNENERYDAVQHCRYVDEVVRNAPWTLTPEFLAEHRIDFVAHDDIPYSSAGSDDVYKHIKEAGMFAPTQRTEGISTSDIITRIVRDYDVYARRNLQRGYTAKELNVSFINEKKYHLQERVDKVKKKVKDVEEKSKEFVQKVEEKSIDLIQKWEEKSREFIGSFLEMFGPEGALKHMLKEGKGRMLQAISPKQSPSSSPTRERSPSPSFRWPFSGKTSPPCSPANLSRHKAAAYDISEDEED
inactive: [1] -0.049 | [2] -0.038 | [3] -0.045 | [4] 0.035 | Nexturastat A -0.034 | vemurafenib 0.052 | [5] 0.043 | [6] -0.092 | givinostat -0.024 | barasertib 0.044

PRPSAP2 (UniProt O60256)
Chain of UniProt O60256 (O60256 whole entry, looked up): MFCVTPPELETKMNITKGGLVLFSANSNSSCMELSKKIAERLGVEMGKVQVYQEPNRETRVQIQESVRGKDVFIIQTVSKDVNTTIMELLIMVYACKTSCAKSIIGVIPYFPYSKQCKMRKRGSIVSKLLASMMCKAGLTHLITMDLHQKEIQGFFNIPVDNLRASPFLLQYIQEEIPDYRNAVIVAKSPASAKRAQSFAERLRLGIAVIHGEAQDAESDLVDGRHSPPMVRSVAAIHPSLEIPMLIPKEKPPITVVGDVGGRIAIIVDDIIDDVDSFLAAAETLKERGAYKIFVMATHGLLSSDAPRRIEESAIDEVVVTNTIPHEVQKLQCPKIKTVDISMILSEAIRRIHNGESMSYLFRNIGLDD
inactive: [1] -0.141 | [2] -0.002 | [3] -0.021 | [4] -0.07 | Nexturastat A -0.083 | vemurafenib -0.022 | [5] -0.019 | [6] -0.026 | givinostat -0.034 | barasertib -0.005

PTP4A1 (UniProt Q93096)
Chain of UniProt Q93096 (Q93096 whole entry, looked up): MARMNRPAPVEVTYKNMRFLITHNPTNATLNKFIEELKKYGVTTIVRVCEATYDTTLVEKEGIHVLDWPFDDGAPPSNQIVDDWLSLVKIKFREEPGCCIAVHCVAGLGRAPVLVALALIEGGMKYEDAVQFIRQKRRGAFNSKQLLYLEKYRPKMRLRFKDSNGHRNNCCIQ
inactive: [1] -0.007 | [2] -0.005 | [3] 0.023 | [4] 0.023 | Nexturastat A 0.002 | vemurafenib 0 | [5] 0.062 | [6] -0.024 | givinostat -0.003 | barasertib 0.035

PIP4K2B (UniProt P78356)
inactive: [1] -0.055 | [2] -0.048 | [3] 0.033 | [4] 0.026 | Nexturastat A -0.088 | vemurafenib 0.045 | [5] 0.02 | [6] 0.039 | givinostat -0.076 | barasertib 0.004

PLCG1 isoform 2 (UniProt P19174)
inactive: [1] 0.045 | [2] -0.011 | [3] 0.039 | [4] -0.012 | Nexturastat A 0.019 | vemurafenib 0.003 | [5] 0.079 | [6] -0.019 | givinostat -0.013 | barasertib 0.031

PPM1G (UniProt O15355)
inactive: [1] 0.087 | [2] -0.04 | [3] -0.031 | [4] 0.048 | Nexturastat A -0.053 | vemurafenib 0.112 | [5] 0.13 | [6] 0.067 | givinostat 0.17 | barasertib 0.052

PMPCB (UniProt O75439)
Chain of UniProt O75439 (O75439 whole entry, looked up): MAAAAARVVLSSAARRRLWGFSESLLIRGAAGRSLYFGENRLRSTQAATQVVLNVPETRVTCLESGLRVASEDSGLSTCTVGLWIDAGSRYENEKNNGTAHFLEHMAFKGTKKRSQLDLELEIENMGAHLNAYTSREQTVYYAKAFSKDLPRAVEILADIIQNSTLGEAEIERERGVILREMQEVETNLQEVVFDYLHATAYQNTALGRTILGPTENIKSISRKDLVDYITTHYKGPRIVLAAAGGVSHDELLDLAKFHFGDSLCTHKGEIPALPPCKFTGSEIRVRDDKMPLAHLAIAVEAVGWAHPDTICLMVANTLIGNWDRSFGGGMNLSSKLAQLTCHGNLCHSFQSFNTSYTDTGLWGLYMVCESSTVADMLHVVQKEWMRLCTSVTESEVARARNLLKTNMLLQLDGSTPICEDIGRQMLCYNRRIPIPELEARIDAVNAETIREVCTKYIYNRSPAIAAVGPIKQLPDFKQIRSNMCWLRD
inactive: [1] 0.012 | [2] -0.063 | [3] -0.009 | [4] 0.03 | Nexturastat A -0.07 | vemurafenib 0.06 | [5] -0.019 | [6] -0.015 | givinostat -0.042 | barasertib 0.01

PSMD6 (UniProt Q15008)
Chain of UniProt Q15008 (Q15008 whole entry, looked up): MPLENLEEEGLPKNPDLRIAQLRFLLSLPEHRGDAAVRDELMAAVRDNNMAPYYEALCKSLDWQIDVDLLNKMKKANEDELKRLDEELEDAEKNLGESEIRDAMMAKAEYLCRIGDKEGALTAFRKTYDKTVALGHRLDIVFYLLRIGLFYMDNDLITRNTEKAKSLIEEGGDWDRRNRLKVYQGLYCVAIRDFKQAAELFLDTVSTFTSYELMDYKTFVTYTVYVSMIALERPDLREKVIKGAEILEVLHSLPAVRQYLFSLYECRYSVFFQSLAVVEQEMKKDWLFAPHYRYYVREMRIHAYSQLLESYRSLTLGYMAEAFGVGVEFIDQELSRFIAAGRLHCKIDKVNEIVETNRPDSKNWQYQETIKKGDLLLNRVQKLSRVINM
inactive: [1] -0.007 | [2] -0.004 | [3] -0.045 | [4] -0.045 | Nexturastat A 0.108 | vemurafenib -0.055 | [5] -0.014 | [6] 0.01 | givinostat -0.034 | barasertib -0.012

PIK3R1 (UniProt P27986)
inactive: [1] -0.08 | [2] 0.001 | [3] -0.019 | [4] -0.046 | Nexturastat A -0.018 | vemurafenib 0.047 | [5] 0.058 | [6] -0.054 | givinostat 0.028 | barasertib 0.038

POLR2A (UniProt P24928)
inactive: [1] -0.009 | [2] -0.049 | [3] 0.064 | [4] 0.018 | Nexturastat A 0.001 | vemurafenib 0.002 | [5] 0.071 | [6] -0.023 | givinostat -0.024 | barasertib 0.024

PSMD7 (UniProt P51665)
Chain of UniProt P51665 (P51665 whole entry, looked up): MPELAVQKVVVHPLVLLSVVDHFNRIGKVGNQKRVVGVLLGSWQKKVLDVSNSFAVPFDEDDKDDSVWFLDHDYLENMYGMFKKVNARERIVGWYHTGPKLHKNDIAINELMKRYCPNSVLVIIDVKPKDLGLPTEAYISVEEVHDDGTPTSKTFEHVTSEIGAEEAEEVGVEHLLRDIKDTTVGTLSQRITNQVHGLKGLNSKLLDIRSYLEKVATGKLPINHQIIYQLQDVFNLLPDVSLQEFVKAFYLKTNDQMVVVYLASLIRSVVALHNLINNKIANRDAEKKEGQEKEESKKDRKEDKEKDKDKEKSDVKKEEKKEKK
inactive: [1] -0.011 | [2] -0.005 | [3] -0.047 | [4] -0.038 | Nexturastat A 0.145 | vemurafenib -0.073 | [5] -0.029 | [6] 0.045 | givinostat -0.03 | barasertib -0.05

PAK4 (UniProt O96013)
inactive: [1] -0.154 | [2] 0.06 | [3] -0.017 | [4] -0.017 | Nexturastat A -0.027 | vemurafenib -0.035 | [5] -0.026 | [6] -0.141 | givinostat -0.01 | barasertib 0.027

PRKAB2 (UniProt O43741)
Chain of UniProt O43741 (O43741 whole entry, looked up): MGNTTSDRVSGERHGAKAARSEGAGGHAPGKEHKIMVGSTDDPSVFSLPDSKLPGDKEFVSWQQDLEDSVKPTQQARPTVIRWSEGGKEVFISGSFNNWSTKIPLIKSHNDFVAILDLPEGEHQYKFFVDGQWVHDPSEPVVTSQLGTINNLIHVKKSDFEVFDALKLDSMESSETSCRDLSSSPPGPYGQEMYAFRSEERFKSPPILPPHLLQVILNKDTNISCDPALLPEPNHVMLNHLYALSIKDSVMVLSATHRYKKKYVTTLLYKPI
inactive: [1] 0.122 | [2] -0.015 | [3] 0.106 | [4] 0.118 | Nexturastat A -0.079 | vemurafenib 0.074 | [5] 0.177 | [6] -0.18 | givinostat 0.027 | barasertib 0.067

PDCD6 (UniProt O75340)
Chain of UniProt O75340 (O75340 whole entry, looked up): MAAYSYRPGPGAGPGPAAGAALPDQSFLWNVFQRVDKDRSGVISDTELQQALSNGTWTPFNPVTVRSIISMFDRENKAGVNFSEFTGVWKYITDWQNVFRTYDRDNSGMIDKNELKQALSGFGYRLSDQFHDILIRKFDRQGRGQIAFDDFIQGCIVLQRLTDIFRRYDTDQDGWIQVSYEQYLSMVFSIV
inactive: [1] 0.013 | [2] 0.039 | [3] -0.001 | [4] 0.032 | Nexturastat A -0.032 | vemurafenib -0.025 | [5] 0.023 | [6] -0.089 | givinostat -0.017 | barasertib 0.004

PPP2R5C isoform 4 (UniProt Q13362)
inactive: [1] -0.016 | [2] 0.004 | [3] 0.014 | [4] -0.064 | Nexturastat A 0.016 | vemurafenib 0.074 | [5] -0.004 | [6] -0.027 | givinostat -0.001 | barasertib 0.057

PPP2R5A (UniProt Q15172)
inactive: [1] -0.014 | [2] -0.039 | [3] 0.032 | [4] 0.051 | Nexturastat A -0.017 | vemurafenib 0.061 | [5] 0.146 | [6] -0.003 | givinostat 0.026 | barasertib 0.002

PATL1 (UniProt Q86TB9)
Chain of UniProt Q86TB9 (Q86TB9 whole entry, looked up): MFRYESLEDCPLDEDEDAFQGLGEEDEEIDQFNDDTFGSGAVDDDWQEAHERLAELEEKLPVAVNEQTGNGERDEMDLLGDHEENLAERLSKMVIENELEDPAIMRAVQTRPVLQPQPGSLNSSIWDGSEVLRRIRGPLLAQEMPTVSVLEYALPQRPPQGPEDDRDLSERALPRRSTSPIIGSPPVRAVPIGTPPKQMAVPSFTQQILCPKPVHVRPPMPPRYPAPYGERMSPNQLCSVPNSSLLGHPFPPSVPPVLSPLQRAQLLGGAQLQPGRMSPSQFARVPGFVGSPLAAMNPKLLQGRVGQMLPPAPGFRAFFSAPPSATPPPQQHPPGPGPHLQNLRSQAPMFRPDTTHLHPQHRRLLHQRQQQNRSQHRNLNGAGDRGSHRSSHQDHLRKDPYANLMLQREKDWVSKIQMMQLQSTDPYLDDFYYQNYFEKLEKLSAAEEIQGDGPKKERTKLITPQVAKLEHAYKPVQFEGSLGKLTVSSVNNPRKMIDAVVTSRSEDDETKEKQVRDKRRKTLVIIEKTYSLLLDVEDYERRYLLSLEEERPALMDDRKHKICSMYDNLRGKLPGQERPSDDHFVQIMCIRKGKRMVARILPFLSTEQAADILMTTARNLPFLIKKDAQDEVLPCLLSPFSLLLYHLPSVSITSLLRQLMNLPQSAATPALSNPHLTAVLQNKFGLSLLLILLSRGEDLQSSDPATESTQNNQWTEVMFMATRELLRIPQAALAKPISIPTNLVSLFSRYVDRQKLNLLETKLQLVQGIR
inactive: [1] 0.038 | [2] 0.031 | [3] -0.025 | [4] -0.064 | Nexturastat A 0.123 | vemurafenib -0.118 | [5] 0.005 | [6] 0.1 | givinostat 0.039 | barasertib 0.014

PCK2 (UniProt Q16822)
inactive: [1] -0.002 | [2] -0.064 | [3] -0.008 | [4] 0.045 | Nexturastat A -0.065 | vemurafenib -0.006 | [5] 0.002 | [6] 0.014 | givinostat -0.13 | barasertib 0.011
